YjeE inh: inhibitors of E. coli YjeE (TsaE). P0AF67. 0.05% of 71,000 active. Potency, µM. purified YjeE enzyme, qHTS inhibition assay
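Fluorescence polarization of a BODIPY Texas Red–ADP probe (2 uM) bound to purified YjeE (10 uM) was read after 15 min room-temperature incubation with compounds. Loss of polarization marks inhibitors; ADP serves as titrated control.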
TSHR agonist: TSH receptor (human) agonism. P16473. 0.48% of 73,000 active. AID 926. Potency, µM (highest dose often 57.1 µM), for inactives: top-dose activation, hits mostly activators. HEK293-CNG-TSHR cells (CNG channel as cAMP sensor), membrane potential dye, cAMP; active means well fitted activation curve with a large enough effect in the main read-out, with a control signal flat, not every such curve was filed as active; inconclusive means small, poorly fitted or top-dose-only effect, or a change in a side signal; inactive means no such curve, though single readings can be large or run the other way; % of control where 0% means no effect;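 further: the control signal comes from parental cells without the receptor; potency means the concentration at half of the fitted maximal effect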
Target sequence (P16473 whole entry, looked up): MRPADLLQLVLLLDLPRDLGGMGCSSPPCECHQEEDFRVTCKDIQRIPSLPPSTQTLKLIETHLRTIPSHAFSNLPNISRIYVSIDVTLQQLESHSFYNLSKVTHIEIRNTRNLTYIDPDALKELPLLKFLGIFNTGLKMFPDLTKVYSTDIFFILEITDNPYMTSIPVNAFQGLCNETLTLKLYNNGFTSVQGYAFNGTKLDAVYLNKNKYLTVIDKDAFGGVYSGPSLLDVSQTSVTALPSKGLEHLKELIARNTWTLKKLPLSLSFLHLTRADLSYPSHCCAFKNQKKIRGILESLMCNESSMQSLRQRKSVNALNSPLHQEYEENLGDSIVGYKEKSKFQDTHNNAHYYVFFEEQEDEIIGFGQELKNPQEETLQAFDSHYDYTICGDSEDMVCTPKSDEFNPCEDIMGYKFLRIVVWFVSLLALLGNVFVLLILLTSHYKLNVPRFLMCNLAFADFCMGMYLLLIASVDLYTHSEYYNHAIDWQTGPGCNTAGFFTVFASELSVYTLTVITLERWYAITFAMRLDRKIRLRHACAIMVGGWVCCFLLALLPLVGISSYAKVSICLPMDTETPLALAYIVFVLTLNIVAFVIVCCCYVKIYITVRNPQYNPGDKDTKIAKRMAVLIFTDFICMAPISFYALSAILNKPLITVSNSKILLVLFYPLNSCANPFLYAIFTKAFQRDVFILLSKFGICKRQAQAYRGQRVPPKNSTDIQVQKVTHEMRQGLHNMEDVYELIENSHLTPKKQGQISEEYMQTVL
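HEK 293 cells stably expressing TSHR and a cAMP-gated CNG channel; parental CNG-only cells as counterscreen. Cells preloaded 60 min with membrane potential dye plus 100 uM RO 20-1724, then compound 30 min; fluorescence read at 590 nm.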
HEK293 cAMP cs: parental HEK293 cAMP activation (counter-screen) | 2.5% of 73,000 active | AID 938 | Potency, µM (doses to about 57.1 µM), inactives show at the top dose activation, most hits filed as activators | parental HEK293 CNG cAMP sensor, membrane potential fluorescence; further: potency means the concentration at half of the fitted maximal effect; % of control where 0% means no effect; nearly all actives have a fitted effect of over 55% in size
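Counterscreen for endogenous-receptor signalling: CNG-channel HEK 293 cells report cAMP rise by membrane depolarization. After 60 min dye equilibration with 100 uM RO 20-1724, compounds incubated 30 min before bottom-read fluorescence at 590 nm.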
Hsp90 Hop PPI: changes Hsp90-Hop TPR2A binding signal, up or down; AlphaScreen TPR2A-His6 binding biotin-Hsp90 C-terminal peptide; Potency, µM (top dose mostly 57 µM), without a hit: at the highest dose activity change, negative = inhibition; 0.44% of 71,000 active; AID 595; active means well fitted curve in either direction with a large enough effect; inconclusive means small, poorly fitted or top-dose-only effect, or another doubt; further: potency means the concentration at half of the fitted maximal effect; on the % scale 0 is the no-effect control and ±100 the full control effect
BRCT PPI green: blocks human BRCA1 BRCT binding to phosphopeptide, green readout; BRCA1 BRCT-phosphopeptide binding, green fluorescence polarization; Potency, µM (highest dose often 76.9 µM), without a hit: at the top dose activity change, negative = inhibition, actives largely listed as inhibitors; 0.05% of 75,000 active; AID 875;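 further: potency means the concentration at half of the fitted maximal effect; plate controls were peptide without protein for full effect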
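Fluorescence polarization: His-tagged BRCT (~35 kDa BRCA1 C-terminus, 250 nM) bound to 100 nM fluorescein-labeled phosphorylated 10-aa BACH1 peptide, pH 7.3 phosphate buffer with DTT and Tween 20. Compounds incubated 12 min at room temperature; inhibition read as lowered polarization.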
BRCT inh red: disrupts BRCA1 BRCT binding to phosphoprotein, red fluorophore readout. AID 892. 0.03% of 75,000 active. Potency, µM (doses to about 76.9 µM), for inactives: at the highest dose activity change, negative = inhibition, actives largely listed as inhibitors. BRCT-phosphopeptide binding, red fluorescence polarization; further: on the % scale 0 is the no-effect control and ±100 the full control effect
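Fluorescence polarization: 100 nM His-tagged BRCA1 BRCT with 100 nM TAMRA-labelled phospho-BACH1 decapeptide, phosphate buffer pH 7.3 with 150 mM NaCl, DTT, 0.01% Tween 20; 12 min RT. Binding inhibition seen as FP decrease.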
Active calls of the source: *; [ ] = another dose, or the depositor's remark. Rows were chosen to be rich in hits. Some 3.3% of all compounds tested hit in one or more screens of this group. Unless noted, the call rests on the fitted dose curve; in most records, active means well fitted curve in the direction sought with a large enough effect; inconclusive means small, poorly fitted or top-dose-only effect, or another doubt; inactive means no such curve, though single readings can be large; an effect the other way counts as inactive or inconclusive.

`Cc1cccc2cc(C#N)c(NCCNC(=O)NC3CCCCC3)nc12` gave YjeE inh inactive, TSHR agonist inconclusive, HEK293 cAMP cs 20µM*, Hsp90 Hop PPI 0%, BRCT PPI green 0% and BRCT inh red -3%.
Screening CNc1ccccc1C(=O)N1CCc2c([nH]c3ccccc23)C1=O returned BRCT PPI green -1% and BRCT inh red 3%.
Cc1ccc(Cl)cc1N1CCN(C(c2ccc(C#N)cc2)c2nnnn2C2CCCC2)CC1 (configuration not stated) was read as YjeE inh inactive, TSHR agonist inconclusive, HEK293 cAMP cs 1.3µM*, Hsp90 Hop PPI 4%, BRCT PPI green -2% and BRCT inh red 0%.
Screening O=C(OCc1nnc(-c2ccccc2)o1)C1=COCCO1 returned YjeE inh inactive, TSHR agonist 1%, HEK293 cAMP cs 4%, Hsp90 Hop PPI 0%, BRCT PPI green -1% and BRCT inh red 0%.
`N#CC1=C(N)Oc2c(ccc3cccnc23)C1c1cccnc1` (configuration not stated) gave YjeE inh inactive, TSHR agonist 3%, HEK293 cAMP cs 9%, Hsp90 Hop PPI 32µM*, BRCT PPI green -2% and BRCT inh red 1%.
For CN(C)c1cc(NC(=O)CN2CCOCC2)c2ccccc2n1 the results were YjeE inh inactive, TSHR agonist inconclusive, HEK293 cAMP cs 20µM*, Hsp90 Hop PPI -4%[2.3 µM], BRCT PPI green -1% and BRCT inh red -1%.
Screening CCc1c(C)nc(SCC(=O)c2ccc(C)c(C)c2)[nH]c1=O returned YjeE inh inactive, TSHR agonist inconclusive, HEK293 cAMP cs 25µM*, Hsp90 Hop PPI 2%, BRCT PPI green -3% and BRCT inh red 0%.
Screening COc1ccc([C@H](O)c2ccccn2)cc1 returned YjeE inh inactive, TSHR agonist 4%[11.4 µM], HEK293 cAMP cs 4%[11.4 µM], Hsp90 Hop PPI -2%[11 µM], BRCT PPI green 1%[15.4 µM] and BRCT inh red 0%[15.4 µM].
`O=C(CCCSc1nnc(-c2cccs2)n1CC1CCCO1)c1ccccc1` (configuration not stated) gave YjeE inh inactive, TSHR agonist inconclusive, HEK293 cAMP cs inconclusive, Hsp90 Hop PPI -2%, BRCT PPI green -1% and BRCT inh red 1%.
Screening O=C1c2ccccc2NC(c2ccco2)N1O (configuration not stated) returned YjeE inh inactive, TSHR agonist -8%, HEK293 cAMP cs -3%, Hsp90 Hop PPI -5%, BRCT PPI green -1% and BRCT inh red 0%.
For CCn1cc(C2=NOC(C(=O)Nc3ccc4c(c3)OCO4)C2)c(C)n1 (configuration not stated) the results were TSHR agonist inconclusive, HEK293 cAMP cs 1µM*, BRCT PPI green -1% and BRCT inh red 0%.
`CCn1c(C(=O)NCc2ccccn2)cc2sccc21` gave TSHR agonist 29%, HEK293 cAMP cs 18%, BRCT PPI green 2% and BRCT inh red 0%.
`C=CC1=C(C)C2=Cc3c(C=C)c(C)c4[n]3[Sn+2][n]3c(c(C)c(CCC(=O)O)c3=CC3=NC(=C4)C(C)=C3CCC(=O)O)=CC1=N2` gave YjeE inh 79µM*, TSHR agonist 2%, HEK293 cAMP cs 2%, Hsp90 Hop PPI 32µM*, BRCT PPI green -10% and BRCT inh red inconclusive.
For CCOc1ccc(-c2nnc3sc(COc4ccc(Cl)cc4)nn23)cc1 the results were YjeE inh inactive, TSHR agonist inconclusive, HEK293 cAMP cs 25µM*, Hsp90 Hop PPI -2%, BRCT PPI green -3% and BRCT inh red -1%.
Screening COCCn1c(=O)c(C)nc2cnc(OCc3ccccc3)nc21 returned YjeE inh inactive, TSHR agonist inconclusive, HEK293 cAMP cs 3.2µM*, Hsp90 Hop PPI -1%, BRCT PPI green -2% and BRCT inh red -1%.
For CNC(=O)Oc1ccc2c(c1)[C@@]1(C)CCN(C)C1N2C (some centres not stated) the results were BRCT PPI green -2% and BRCT inh red 1%.
Screening CCn1c(C(=O)NCCCc2ccccc2)cc2sccc21 returned TSHR agonist inconclusive, HEK293 cAMP cs -59%, BRCT PPI green -1% and BRCT inh red 2%.
Screening COc1ccccc1CNc1cc(-c2ccccc2C)ncn1 returned YjeE inh inactive, TSHR agonist inconclusive, HEK293 cAMP cs 16µM*, Hsp90 Hop PPI -4%, BRCT PPI green 0% and BRCT inh red 0%.
`COC(=O)c1cc(-c2ccc3c(c2)OCO3)nc2ccccc12` gave YjeE inh inactive, TSHR agonist inconclusive, HEK293 cAMP cs inconclusive, Hsp90 Hop PPI 25µM*, BRCT PPI green -2% and BRCT inh red -1%.
For O=C(c1cccs1)N(CC1CCCO1)c1nc(-c2ccccc2)cs1 (configuration not stated) the results were YjeE inh inactive, TSHR agonist inconclusive, HEK293 cAMP cs 16µM*, Hsp90 Hop PPI inconclusive, BRCT PPI green 2% and BRCT inh red -1%.
`COc1cccc(OC)c1OCCNC[C@@H]1COc2ccccc2O1` gave YjeE inh inactive, TSHR agonist inconclusive, HEK293 cAMP cs 32µM*, Hsp90 Hop PPI -3%, BRCT PPI green 1% and BRCT inh red 1%.
`COc1ccc(Oc2ncc3nc(C)c(=O)n(Cc4ccc(F)cc4)c3n2)cc1` gave YjeE inh inactive, TSHR agonist inconclusive, HEK293 cAMP cs 16µM*, Hsp90 Hop PPI -2%, BRCT PPI green 49% and BRCT inh red 3%.
For O=C(Oc1ccccc1)N1CCC2(CCCN(c3ncccn3)C2)CC1 the results were YjeE inh inactive, TSHR agonist inconclusive, HEK293 cAMP cs 20µM*, Hsp90 Hop PPI 3%, BRCT PPI green 2% and BRCT inh red -1%.
Screening CN(C(=O)c1ccccc1)c1nc2ccccc2s1 returned YjeE inh inactive, TSHR agonist 10%, HEK293 cAMP cs 10%, Hsp90 Hop PPI 18%, BRCT PPI green 0% and BRCT inh red -2%.
O=C1c2ccccc2C(Cc2ccncc2)(Cc2ccncc2)c2ccccc21 was read as YjeE inh inactive, TSHR agonist inconclusive, HEK293 cAMP cs 3.2µM*, Hsp90 Hop PPI 2%, BRCT PPI green -5% and BRCT inh red -1%.
Screening C/C(=N/NS(=O)(=O)c1ccc(C)cc1)P(=O)(O)O returned YjeE inh inactive, TSHR agonist 3%[11.4 µM], HEK293 cAMP cs 6%[11.4 µM], Hsp90 Hop PPI -2%[11 µM], BRCT PPI green 0%[15.4 µM] and BRCT inh red -3%[15.4 µM].
CCOC(=O)c1cccc(NC(=O)CSc2nnc(C)n2Cc2ccccc2)c1 was read as YjeE inh inactive, TSHR agonist -1%, HEK293 cAMP cs 9%, Hsp90 Hop PPI -7%, BRCT PPI green 0% and BRCT inh red -2%.
